Inconclusive results are not listed. A number with no mark means an inactive call. Active and inactive are the calls of the source. The call rests on the fitted dose curve; in most records, active means well fitted inhibition curve with a large enough effect; inconclusive means small, poorly fitted or top-dose-only effect; inactive means flat fitted curve, though single readings scatter. *1 amine or outer side, *2 acyl side, *3 side chain or, on linkers, in order; H or OH if unused. Where a SMILES comes first, the peptide text is derived from it. Bridges are numbered along the chain shown (N, C = ends). X6 = O=C(CCC[*:2])[*:1]
target: Calcium and integrin-binding protein 1 (Homo sapiens) (UniProt Q99828); assay: Primary qHTS for Identification of Calcium Integrin Binding Protein 1 (CIB1) Competitor (AID 1508620); conditions: CIB1-GST / FITC-alphaIIb peptide fluorescence polarization; series mostly up to 57.7 µM; activity change, negative = inhibition: at the top concentration;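 further: GST tagged CIB1 binding a fluorescein labelled alphaIIb integrin peptide tracer; top concentration of the series differs between compounds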
Sequence (Q99828 whole entry, looked up): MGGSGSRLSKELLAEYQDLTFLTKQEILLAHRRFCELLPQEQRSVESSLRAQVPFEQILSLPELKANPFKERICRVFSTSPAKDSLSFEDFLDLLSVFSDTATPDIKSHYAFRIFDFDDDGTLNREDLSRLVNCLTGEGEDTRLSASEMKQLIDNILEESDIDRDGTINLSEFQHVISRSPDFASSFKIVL
Outline: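 CIB1-GST (1 uM final) and compound incubated 15 min at room temperature before adding FITC-alphaIIb peptide tracer (100 nM final). Competition for binding read by fluorescence polarization (ex 480, em 540) after another 15 min at room temperature.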
On the % scale 0 is the no-effect control and ±100 the full control effect.

SMILES	activity change, negative = inhibition	Potency
CC1CCC2(C(=O)OC3OC(COC4OC(CO)C(O)C(O)C4O)C(O)C(O)C3O)CCC3(C)C(=CCC4C5(C)CCC(O)C(C)(C(=O)O)C5CCC43C)C2C1(C)O (stereo not given)	2.95% [at 30.2 µM]	
COc1c(C)c(C(=O)c2ccc(N)c(C(=O)O)c2)n2ccccc12		inactive
CC(/C=C/C1(O)C(C)CC(O)CC1(C)C)OC1OC(CO)C(O)C(O)C1O (stereo not given)	-5.87%	
CC(/C=C/C1(O)C2(C)COC1(C)CC(=O)C2)O[C@@H]1O[C@H](CO)[C@@H](O)[C@H](O)[C@H]1O (stereo not given in full)	-3.35%	
COc1cc(/C=C/C(=O)OC[C@H]2O[C@H](O[C@]3(CO)O[C@H](CO)[C@@H](O)[C@@H]3O)[C@H](O)[C@@H](O)[C@@H]2O)cc(OC)c1O	-0.413%	
CCOC(=O)N1CCC(NCCNC(=O)c2ccccc2C)CC1	3.6% [at 114 µM]	
CC1(C)CCCC2(C)C3=C(C(=O)OC3O)C(O)CC12 (stereo not given)	1.86% [at 114 µM]	
CC1CCC2C(C)(C)C(O)CCC2(C)C12Cc1c(O)cc3c(c1O2)C(N)=NC3 (stereo not given)	2.43%	
Clc1ccc(CN[C@H]2CCN(c3ncc(Br)cn3)C2)c(Cl)c1	-5.37% [at 114 µM]	
NC(=O)c1ccc(OCC2NC(=O)C3CCCN3C2=O)cc1 (stereo not given)	-4.46% [at 114 µM]	
O=C1[C@H](O[C@@H]2O[C@H](CO)[C@@H](O)[C@H](O)[C@H]2O)Oc2ccccc2N1O	0.884%	
C=CC(C)(O)CC/C=C(/C)C(=O)OC1C(OC2OCC(OC3OC(CO)C(O)C(O)C3O)C(OC3OCC(O)C(OC4OC(C)C(O)C(O)C4O)C3O)C2O)COC(OC(=O)C23CCC(C)(C)CC2C2=CCC4C5(C)CCC(OC6OC(CO)C(OC7OC(CO)C(O)C(OC8OCC(O)C(O)C8O)C7O)C(O)C6O)C(C)(C)C5CCC4(C)C2(C)CC3O)C1O (stereo not given)	-3% [at 12.4 µM]	
CC[C@H](C)[C@@H]1NC(=O)[C@H](Cc2ccc(OC)cc2)NC(=O)CCCSC[C@@H](C(=O)N2CCC[C@H]2C(=O)N[C@@H](CC(C)C)C(=O)NCC(N)=O)NC(=O)[C@H](CC(N)=O)NC(=O)[C@H](CCC(N)=O)NC1=O (Y(Me)IQNCPLG-NH2; linker N-5 via X6)	1.44%	
CC1C/C=C/C=C\CCCCC(O)C/C=C/C(=O)O1 (stereo not given)	-1.69% [at 114 µM]	
CC(=O)OC1C(O)CC(O[C@@H]2O[C@H](CO)[C@@H](O)[C@H](O)[C@H]2O)C2CCC3C(=O)OC(c4ccoc4)CC3(C)C21 (stereo not given in full)	-6.48%	

— PubChem BioAssay (NCATS)
